# Data taken from the supplement of paper PMC6555819.
# Legend:
# Assay in all cases: PBM binding z-score (relative to random genomic background probes); higher = stronger binding; sequences stand for … in GC…GCGATTGACAGCGTAGAATGAAGG
# [1] = test system: FXR:RXRa (NR concentration 270 nM, RXRa partner concentration 90 nM)
# How it was run: (§1)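 Probes were double-stranded and carried 34-nt variable regions with direct-repeat seeds, single-nucleotide variants, half-site ablations and random human genomic background sequences, printed on custom Agilent 4×180K protein-binding microarrays. Arrays were incubated 1 h with ligand-free nuclear receptor dimers in PBS pH 7.4, 2% milk, 0.02% Triton X-100, 1 mM DTT, 0.2 mg/mL BSA and 0.4 mg/ml salmon testes DNA. Antibodies against each partner (one per run) detected binding, and scanned fluorescence was regression-normalized. Binding z-scores use the random background probes as reference.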
# [2] = test system: LXRa:RXRa (NR concentration 270 nM, RXRa partner concentration 90 nM)
# How it was run: as §1
# [3] = test system: LXRa homodimer (NR concentration 270 nM)
# How it was run: as §1
# [4] = test system: LXRb:RXRa (NR concentration 270 nM, RXRa partner concentration 90 nM)
# How it was run: as §1
# [5] = test system: LXRb homodimer (NR concentration 270 nM)
# How it was run: as §1
# [6] = test system: PPARa:RXRa (NR concentration 270 nM, RXRa partner concentration 90 nM)
# How it was run: as §1
# [7] = test system: PPARg:RXRa (NR concentration 180 nM, RXRa partner concentration 90 nM)
# How it was run: as §1
# [8] = test system: PPARg:RXRa 270nM:90nM, anti-RXR (NR concentration 270 nM, RXRa partner concentration 90 nM)
# How it was run: as §1
# [9] = test system: PPARg:RXRa 30nM:10nM, anti-RXR (NR concentration 30 nM, RXRa partner concentration 10 nM)
# How it was run: as §1
# [10] = test system: PPARg:RXRa 90nM:30nM, anti-RXR (NR concentration 90 nM, RXRa partner concentration 30 nM)
# How it was run: as §1
# [11] = test system: PPARg:RXRa DBDmut IVT, anti-RXR (DBD mutation: RXRa K156A/R161A, NR concentration 270 nM, RXRa partner concentration 90 nM)
# How it was run: as §1
# [12] = test system: PPARg:RXRa IVT, anti-PPARg (NR concentration 270 nM, RXRa partner concentration 90 nM)
# How it was run: as §1
# [13] = test system: PPARg DBDmut:RXRa IVT, anti-PPARg (DBD mutation: PPARg1 K132A/R137A, NR concentration 270 nM, RXRa partner concentration 90 nM)
# How it was run: as §1
# [14] = test system: PPARg DBDmut IVT, anti-PPARg (DBD mutation: PPARg1 K132A/R137A, NR concentration 270 nM)
# How it was run: as §1
# [15] = test system: PPARg homodimer (NR concentration 180 nM)
# How it was run: as §1
# [16] = test system: PXR:RXRa (NR concentration 270 nM, RXRa partner concentration 90 nM)
# How it was run: as §1
# [17] = test system: PXR homodimer (NR concentration 270 nM)
# How it was run: as §1
# [18] = test system: RARa:RXR (NR concentration 270 nM, RXRa partner concentration 90 nM)
# How it was run: as §1
# [19] = test system: RARa homodimer (NR concentration 270 nM)
# How it was run: as §1
# [20] = test system: RARb:RXRa (NR concentration 270 nM, RXRa partner concentration 90 nM)
# How it was run: as §1
Sequence,PBM binding z-score [1],PBM binding z-score [2],PBM binding z-score [3],PBM binding z-score [4],PBM binding z-score [5],PBM binding z-score [6],PBM binding z-score [7],PBM binding z-score [8],PBM binding z-score [9],PBM binding z-score [10],PBM binding z-score [11],PBM binding z-score [12],PBM binding z-score [13],PBM binding z-score [14],PBM binding z-score [15],PBM binding z-score [16],PBM binding z-score [17],PBM binding z-score [18],PBM binding z-score [19],PBM binding z-score [20]
TCTCGGGGGACACGAAAGGTCAGAGCTCGACATC,4.5,5.39,3.18,5.47,5.76,5.03,3.63,4.96,3.73,4.14,3.01,4.33,6.64,6.38,5.71,5.07,1.76,5.57,2.64,4.48
CCGACTGGGGCAAGGTTACCAAAACGCACAGCCA,0.221,0.494,-0.00504,0.617,-1.39,2.07,2.78,3.62,1.01,2.6,3.12,3.53,-0.395,-0.973,0.0774,0.341,-0.627,1.09,-0.287,1.73
GGAACGAGGGCAAAGTTGATAGCCTCTGTCGACG,1.19,0.817,-0.461,0.459,-0.828,3.93,6.54,7.37,5.66,7.65,4.2,4.33,-0.184,-0.449,0.223,1.1,-0.21,1.37,-0.637,2.24
CAAACTAGGTCACGAAAGGTCAAAGGCGAATGAC,7.72,8.23,7.26,7.15,2.21,6.78,10.6,8.54,7.17,8.65,8.48,9.08,4.73,2.51,5.53,7.28,2.45,8.15,3.08,5.86
TTACCTAGGTGAGCTGAGGTCGTTGATCCAACTC,0.355,0.722,-0.414,0.389,-0.985,1.68,0.522,1.09,0.135,0.445,3.01,3.01,-0.362,0.266,0.32,3.55,0.214,1.94,-1.28,0.93
ATATGTACGTTAAGGGTCATTCAGGTTGGTTCGC,4.5,4.13,2.57,4.2,1.31,4.74,4.87,6.38,4.9,6.21,0.825,3.15,3.4,3.29,2.8,5.22,2.21,4.96,1.35,3.21
TGAACGAGGTTATAAGATCAGGGAACGTTGCAAA,1.41,1.2,-0.217,1.08,-0.589,2.56,1.16,1.5,0.646,1.06,0.0481,1.09,0.721,0.611,0.735,0.661,-0.0458,1.31,-0.0844,1.18
TCATATAGGTAAATGCTAGGTCAAAGTCCGATCT,1.83,3.8,5.26,2.45,0.769,2.57,1.76,2.81,3.96,3.47,4.1,3.27,0.472,1.99,1.7,1.98,1.11,2.7,1.22,1.88
CCGTACGGGTCACTCCAGGTTATAGCATCGGAGT,5.48,7.91,1.62,5.38,-0.751,4.45,2.97,3.49,1.05,1.9,1.15,2.49,-0.309,-1.04,1.42,5.22,0.156,3.89,-0.104,3.64
GGAACGAGGGCATTCCAGTTGATAGCATGGCGAT,1.15,1.43,-0.298,0.454,-0.264,1.42,0.909,0.848,-0.214,0.301,3.02,2.32,0.37,-0.74,0.527,2.19,0.706,0.917,-0.491,1.81
CCTTACGGGTCACTGACAGGTTATACCATTTGGA,4.86,4.42,0.698,3.61,-0.46,5.07,4.22,4.39,1.45,3.05,3.69,3.72,0.775,0.106,2.46,3.75,0.348,4.53,1.11,4.14
TCTCGGAGGACACGAAAGTTCAGAGCTCGACATC,1.03,2.18,2.89,0.952,-0.575,1.14,0.211,1.25,2.34,1.81,1.71,-0.0575,-0.141,-0.597,0.949,3.3,2.7,1.27,0.226,2.78
AGTAGTTGGTCAGCTGAGGTCACACACAATTCGG,4.48,3.37,2.92,3.55,0.79,3.63,1.63,2.33,0.674,1.56,1.18,2.65,0.554,0.308,3.34,5.41,2.54,4.6,1.53,3.63
CGTCCAAGGTCAGAGGAGGTCAGTGAAGACAGAT,6.02,5.57,2.4,4.09,-0.0595,4.82,3.53,3.88,0.854,2.48,1.93,3.41,0.0529,-0.477,3.97,6.58,2.7,5.37,1.91,5.22
TATACAGGGTCAAGGGCCAGAGTACGAATGTCGA,6.63,5.65,1.91,4.4,2.42,5.8,7.15,6.47,3.84,5.91,2.4,4.69,2.98,1.83,3.27,3.99,0.571,4.97,1.16,4.61
ATCTCTAGGTAAAGATAGTTCAGTGGATGCAAAT,0.0236,4.13,0.642,0.57,0.439,0.29,0.474,0.242,0.139,0.257,1.85,1.54,0.905,0.158,0.189,0.971,0.373,0.0212,1.18,0.718
AGAACGAGGGCAAAGAGTTGATAGCACGGGTGGC,0.422,0.331,-0.368,-0.152,-0.712,1.78,1.8,2.07,0.549,1.55,3.36,2.41,0.499,-0.21,0.413,1.77,4.76,0.09,-0.299,2.11
AGAACGAGGGCAATGCGTTGATAGCACGGGTGGC,0.0853,0.264,-0.517,-0.19,-0.678,1.3,1.36,0.671,-0.109,0.215,2.94,2.57,1.12,0.0782,-0.251,0.219,0.111,0.271,-0.114,2.21
TGAGTGAGGTTAAAGATCAGGGAACGTGGCGTCG,2.78,2.38,-0.367,1.88,1.13,4.05,3.48,4.58,2.61,3.92,0.116,1.91,0.365,0.826,1.29,2.13,0.027,3.26,0.307,2.15
CCTTACGGGTCACTCCAGCTTATAGCATCGGAGT,4.62,3.14,-0.000472,2.66,0.0792,4.46,2.98,3.49,0.864,2.44,2.73,2.95,0.84,0.0391,1.95,2.52,0.285,3.54,0.557,3.56
CGTTACGGGTCACTGACAGGTTATAGCATTTGGA,5.82,4.13,0.216,3.8,-0.201,5.54,4.6,4.21,1.79,3.39,3.65,3.74,0.269,0.284,2.14,3.75,-0.254,4.61,0.338,3.93
CCTTACGGGTCACTCCAGGATATAGCATCGGAGT,4.88,5.8,0.346,2.94,0.014,4.08,3.39,3.49,1.08,2.48,2.53,2.97,0.582,-0.0388,1.51,3.13,0.912,2.84,0.759,3.4
CAAACTAGGTCAAAGCTCAAAGTCGAGCCAACCA,4.62,3.4,0.633,2.4,0.592,5.71,10.2,8.74,9.03,9.54,8.73,8.57,5.63,0.922,1.88,1.33,0.241,2.86,0.284,3.84
GCTAGTTGGTCAGTAAAAGGTCGCACACCGGTCG,0.649,1.35,0.422,1.28,-0.0717,2.31,0.999,2.68,0.448,2.08,0.512,1.32,-0.491,-0.677,1.76,2.07,-0.218,2.6,0.227,2.34
CAAACTAGGTCACAGAGGTCAAAGTCCGTGCGTA,7.61,6.66,7.31,6.24,2.21,6.66,10.2,8.58,6.84,8.64,8.82,9.1,2.19,1.15,5.68,6.96,11.2,7.51,3.31,5.25
TCGAGTAGGTTAAGGGCATTCAGAATGGCGTCGA,0.969,1.02,-0.302,0.27,-1.02,1.75,1.68,2.85,1.35,2.37,2.73,2.37,-0.645,-1.04,0.261,0.999,0.373,0.821,-0.417,2.03
